Data reported in PubChem BioAssay (NCI).
About 83,000 compounds went through this panel and 20% of them were active in at least one assay; those are over-represented in the sample as a whole.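 Cell lines were cultured in 96-well plates, exposed to a single compound concentration, and assessed for percent growth 48 hours later.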 Unmarked numbers belong to inactive results. Calls of active or inactive are those of the source. Rule for the calls: active = growth percent below 10; inactive = the rest.

Experiments:
Test in all cases: NCI-60 one-dose screen, 48 h (100 = growth as untreated, 0 = no growth, -100 = all killed)
Conditions in all cases: 10 µM unless noted
[1] = system: SR leukemia
[2] = system: RPMI-8226 leukemia
[3] = system: OVCAR-8 ovarian
[4] = system: OVCAR-5 ovarian
[5] = system: OVCAR-4 ovarian
[6] = system: SK-OV-3 ovarian
[7] = system: IGROV1 ovarian
[8] = system: HS 578T breast
[9] = system: OVCAR-3 ovarian
[10] = system: NCI/ADR-RES ovarian

Compound	growth [1]	growth [2]	growth [3]	growth [4]	growth [5]	growth [6]	growth [7]	growth [8]	growth [9] [%]	growth [10]
COc1ccc(/C=N/NC(=O)c2c(N)nn(C)c2Nc2ccccc2)cc1	18.9%	61.6%	70.8%	76.9%	87%	49.6%	39.6%	38.1%		
N#Cc1c(-c2cccs2)cc(-c2cnccn2)nc1SCC(=O)N/N=C/c1cccs1	74.7%	25.1%	56.3%	82.8%	72.1%	56.5%	74.6%	58.7%	62.3	52.9%
Brc1ccc(-c2cc(-c3ccc4c(c3)OC=CO4)n[nH]2)s1	54.7%	93.6%	96.4%	105%	88%	88.1%	81%	92.2%		76.8%
CCCCCc1ccc(S(=O)(=O)Nc2cc(-c3csc(N)n3)ccc2OC)cc1	98.9%	78.2%	95.9%	110%	100%	127%	84.5%	97.1%		88%
O=C(CCCCCCN1CC(=O)N2[C@@H](C3CC3)c3[nH]c4ccccc4c3C[C@H]2C1=O)NO	36.5%	56.2%	37.5%	71.8%	97.6%	102%	89.2%	62%		75.7%
CCCCSC1=C(Cl)CN(c2ccc(Cl)cc2)C1=O	34.3%	31.7%	99.1%	104%	104%	110%	109%	107%		103%
CC(C)(C)OC(=O)NCc1ccc(CNc2c([N+](=O)[O-])cnc3ccccc23)cc1	37.1%	43.6%	63.4%	93.6%	54.8%	68%	76.5%	76.9%		38.2%
CCc1nnc(NC(=O)c2cc(-c3ccc(Cl)cc3Cl)oc2C)s1	96.5%	87.7%	90.3%	92.7%	48.4%	106%	87.8%	86%		88.7%
NC(=S)n1c(=O)n(-c2cccc(C(F)(F)F)c2)c(=O)c2cc(-c3ccc(F)cc3F)ccc21	5.69% (active)	-20.8% (active)	10.9%	9.62% (active)	29.9%	-2.63% (active)	21.2%	-2.09% (active)		4.95% (active)
COc1ccc(/C(=N\NC(N)=S)c2ccc(Cl)cc2)cc1OC	29.3%	45.6%	37.8%	51.2%	60.6%	18.3%	30.3%	3.4% (active)		
Cc1cc(=O)[nH]c(O)c1C#N	99.3%	-72% (active)	102%	97.2%	98.3%	106%	103%	116%		
N#Cc1c(-c2ccc(Br)cc2)cc(-c2c[nH]c3ccccc23)nc1N	25.4%	34.4%	66.4%	63.9%	74.7%	52.6%	34.4%	58.6%		24.9%
CCN(CC)c1ccc(/C=N/NC(=O)c2ccc(NS(C)(=O)=O)cc2)c(O)c1	10.6%	15.8%	12%	46%	31.3%	34.2%	20.3%	55.7%		36.9%
COc1ccc(-c2cc(-c3ccc(N(C)C)cc3)n3c(n2)nc2ccccc23)cc1	50.8%	23.1%	39.8%	95.5%	56.7%	55.5%	77.6%	82.4%		59.5%
O=C1[C@H]2Cc3c([nH]c4ccccc34)[C@H](c3ccc(Cl)cc3)N2C(=O)CN1C1CCN(CC2CCCCC2)CC1	-5.73% (active)	23.4%	74.9%	96.1%	72.7%	93.8%	72.2%	74.4%		68.5%
CCn1c2ccc(/C=N/N(C)S(=O)(=O)CCN(C)C)cc2c2cc(/C=N/N(C)S(=O)(=O)CCN(C)C)ccc21	2.12% (active)	65.2%	48.9%	82.6%	69.2%	106%	2.68% (active)	76.8%		54.7%
C#Cc1nc(/C=C\CCCCCCC(=O)NO)cs1	-19.7% (active)	-1.07% (active)	40.9%	45.7%	69.9%	91.6%	-68.2% (active)	64.9%		
CN1CCN(c2ccc(Nc3nc(NCCNS(=O)(=O)c4ccccc4)c4sccc4n3)cc2)CC1	117%	102%	106%	102%	92.5%	107%	95.9%	88.1%		
CN1CCN(c2ccc(Nc3nc(NCCNS(=O)(=O)c4ccc(Cl)cc4)c4sccc4n3)cc2)CC1	22.7%	80.8%	101%	98.7%	84%	121%	92.9%	81.2%		100%
COc1ccc2c(c1)c(-c1nn3cc(-c4ccncc4)nc3s1)cn2C	-3.79% (active)	61.4%	71.7%	102%	82.3%	93.6%	70.3%	86.9%		69.8%
CN1CCN(Cc2ccc(NC(=O)c3cncc(C#Cc4cnc5ccc(OCC6COC6)nn45)c3)cc2C(F)(F)F)CC1	-22.7% (active)	-24.4% (active)	-54.5% (active)	-75.1% (active)	-69.9% (active)	-22.6% (active)	-39% (active)	-37.3% (active)		-34.4% (active)
O=C(COc1ccc(/C=C2\C(=O)Nc3ccc(Cl)cc32)cc1)Nc1ccc(Cl)cc1	44.9%	68.7%	60.1%	69.8%	59.2%	88.3%	59.8%	77.6%		59.6%
COc1ccc(-c2c3c(cn2Cc2cccc(OC)c2)-c2oncc2CCC3)cc1	89.2%	93.6%	98.5%	108%	100%	98.3%	94.3%	101%		
NC(=O)c1ncn2c(=O)n(CCF)nnc12	35.3%	44%	38.3%	85.1%	58%	17.3%	70.3%	103%		50.6%
FC(F)(F)c1cc(Br)cc(-c2cc(-c3ccc4c(c3)OCCO4)[nH]n2)c1	20.8%	22.5%	19.7%	48.8%	75.6%	52.5%	20.8%	41.4%		9.71% (active)
Brc1cccc(-c2cc(-c3ccc4c(c3)OC=CO4)[nH]n2)c1	27.6%	22.5%	42.3%	71.5%	82.1%	67.9%	41.3%	58.8%		15.3%
Nc1ccc(Nc2ncnc3sc4c(c23)CCN(Cc2ccccc2)C4)cc1	82.9%	94.3%	99.3%	107%	96.8%	113%	101%	98.2%		101%
CC[C@]12CC(C(=O)OC)=C3Nc4ccccc4[C@@]34CCN(C14)[C@@H]1c3cc4c(cc3O[C@@H]1[C@H]2O)NC1=C(C(=O)OC)C[C@@]2(CC)C3N(CC[C@@]143)C[C@H]1O[C@H]12 (stereo partly specified)	6.59% (active)	-3% (active)	24.4%	38.6%	33.2%	27.9%	15.9%	12.2%		
